Laboratory results as given in PubChem BioAssay (NCI).
Compounds without any hit were thinned out: in the full panel of roughly 83,000, 20% have a hit.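 Values shown are percent growth following 48 h exposure of cells in 96-well plates to a single concentration of compound; below 10 was considered active.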 Values without a mark were called inactive. Activity calls are given as the source filed them.

Key:
Test in all cases: NCI-60 one-dose screen, 48 h (100 = growth as untreated, 0 = no growth, -100 = all killed)
Details in all cases: 10 µM unless noted
[1] = test system: SK-MEL-2 melanoma
[2] = test system: EKVX NSCLC
[3] = test system: SN12C renal
[4] = test system: UO-31 renal
[5] = test system: TK-10 renal
[6] = test system: ACHN renal
[7] = test system: CAKI-1 renal
[8] = test system: A498 renal
[9] = test system: CCRF-CEM leukemia
[10] = test system: MOLT-4 leukemia
[11] = test system: SR leukemia
[12] = test system: RPMI-8226 leukemia
[13] = test system: OVCAR-8 ovarian
[14] = test system: OVCAR-5 ovarian
[15] = test system: OVCAR-4 ovarian
[16] = test system: SK-OV-3 ovarian
[17] = test system: IGROV1 ovarian
[18] = test system: OVCAR-3 ovarian
[19] = test system: HS 578T breast
[20] = test system: NCI/ADR-RES ovarian

Compound	growth [1]	growth [2]	growth [3]	growth [4]	growth [5]	growth [6]	growth [7]	growth [8]	growth [9]	growth [10]	growth [11]	growth [12]	growth [13]	growth [14]	growth [15]	growth [16]	growth [17]	growth [18]	growth [19] [%]	growth [20]
Cc1nnc(N/N=C/c2ccc([N+](=O)[O-])o2)[nH]c1=O	7.95% (active)	-17.2% (active)	13.8%	5.83% (active)	-10.2% (active)	-50.8% (active)	-23.3% (active)	-1.71% (active)	-21.9% (active)	5.88% (active)	8.26% (active)	42.1%	21.1%	-2.06% (active)	29.4%	10.4%	21%	-7.14% (active)	22	8.65% (active)
O=C1c2ccccc2C(=O)c2c(O)c(Cl)cc(O)c21	124%	98.3%	96.5%	79.8%	89.4%	92.1%	95.1%	91%	64.3%	75.9%	62%	96.4%	58.2%	92.6%	84.3%	99.5%	81.1%	-17.9% (active)	106	93.7%
CC(C)Nc1ccc(Nc2ccc(NC(C)C)cc2)cc1	69.9%	31.3%	30.7%	87%	62.6%	70.4%	94.4%	84.1%	58.6%	30.1%	26.2%	17.8%	51.6%	96.3%	49.5%	53.2%	50.7%	31.6%	73.4	95.5%
Cn1c(-c2ccccc2)c(/C=C/C2=[N+](C)c3ccccc3C2(C)C)c2ccccc21	6.41% (active)	20%	7.02% (active)	74%	3.06% (active)	18.2%	35.6%	3.03% (active)	8% (active)	-10.6% (active)	9.26% (active)	-1.71% (active)	2.16% (active)	33.9%	12.2%	-9.3% (active)	33.9%	6.26% (active)	11	86.8%
CN(C)CCSC1=Nc2ccc(Cl)cc2C(c2ccccc2Cl)N(C)C1 (centres undefined)	81.8%	81%	63.8%	24.5%	64.9%	74.2%	20.5%	127%	85.2%	79.2%	44.1%	50.7%	78.8%	88.4%	39.4%	72%	41.6%	59.9%	24.2	66%
CC1=CC(=O)C=CC1(C)C(Cl)(Cl)Cl (centres undefined)	87.5%	100%	88.8%	92%	80.2%	97.3%	104%	87.6%	94.9%	93.9%	94.2%	104%	90.3%	101%	114%	94.3%	100%	116%	93.1	102%
Cc1cc(C(N)=O)cc(C)c1C(=O)OCCCl	119%	89.1%	98.3%	86.2%	106%	108%	97.6%	98.8%	112%	95.8%	89.6%	111%	102%	108%	103%	105%	111%	99.5%	97	107%
O=C(c1ccccc1)C(Br)[N+](=O)[O-] (centres undefined)	97.5%	96.5%	103%	80.8%	106%	86.8%	93%	101%	24.8%	20.6%	5.17% (active)	75.9%	83.9%	96.4%	104%	79.9%	–	101%	91.3	101%
CCCCCCC1N=C(N)N=C(N)N1c1cccc(Cl)c1 (centres undefined)	82.9%	76.8%	26.8%	93.4%	67.6%	53.9%	100%	83%	28.7%	25.4%	31.5%	14%	35.7%	58.9%	43.9%	45.1%	58%	41.5%	55.2	111%
Cc1nc(Sc2nc3ccc([N+](=O)[O-])cc3s2)sc1C	15.4%	88.5%	-29.4% (active)	23.5%	19.3%	11.4%	28.5%	46.5%	-13.5% (active)	-7.45% (active)	-13.2% (active)	2.79% (active)	19.5%	34.8%	36.4%	39.4%	–	-2.8% (active)	50	16.7%
O=C1/C(=C/c2ccccc2)CCC/C1=C\c1ccccc1	99.7%	96.1%	93.2%	88.1%	104%	95.6%	84.3%	84.6%	76.3%	73%	67.4%	-3.31% (active)	91.7%	120%	94.1%	99.6%	80%	65.1%	101	95.2%
Cc1cc(=O)oc2cc(O)cc(O)c12	107%	99.3%	102%	83.5%	97.8%	102%	94.6%	117%	107%	99.8%	106%	111%	105%	96.4%	104%	104%	108%	99.2%	106	108%
CN1CCC(c2ccccc2)(c2ccccc2)C(=O)C1	122%	47.3%	101%	68.9%	76.4%	102%	71.2%	106%	29.1%	92.7%	78.2%	41.7%	95.9%	86.8%	57%	103%	89.8%	68.7%	–	73.9%
O/N=C1\c2ccccc2-c2ccc(F)cc21	97.5%	90.4%	94.4%	47.7%	84.8%	87.1%	94.1%	132%	86.5%	71.6%	91.2%	85.8%	102%	93.8%	85.8%	97.3%	85.4%	–	120	107%
C(=N\Nc1ccc2ccccc2n1)/c1ccccn1	39.5%	20.7%	17.7%	-29.8% (active)	48%	7.28% (active)	2.92% (active)	26.7%	16.9%	6.6% (active)	6.86% (active)	25.1%	18.5%	47.4%	22.2%	26.1%	2.7% (active)	–	38.4	18.6%
Oc1ccc(Nc2ccc3ccccc3c2)cc1	62.4%	79%	64.8%	10.6%	45.3%	18.5%	8.98% (active)	94.1%	49%	46.8%	50.4%	58.6%	59.8%	71.5%	60.2%	89.3%	58.1%	69.8%	87.6	41.8%
CCCCCCCCCCCCCCCCCC[S+](C)CC (centres undefined)	48.1%	91.7%	25.7%	59.6%	9.52% (active)	16.2%	66.5%	63.2%	14.6%	-4.95% (active)	32.7%	30.4%	13.9%	9.31% (active)	7.76% (active)	49.5%	-34.2% (active)	–	35.9	84.7%
